Bioassay records from PubChem BioAssay.
The full list was thinned out, with hits kept by preference.
Integrin act MD: integrin-mediated muscular dystrophy alleviation activation. alpha7betagal myoblasts, beta-gal FDG fluorescence, 48 h. Potency, µM (highest dose often 38.3 µM), inactives show at the top dose activation, usual class: activators. 350,000 compounds, 0.064% hits. AID 624291;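 note: 100% = response of the positive control SU9516; nearly all actives have a fitted effect of over 60% in size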
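alpha7betagal+/- myoblasts (passage 13, 250/well) treated 48 h at 37C with compounds at 1:260 dilution of DMSO stock. Lysed, then beta-galactosidase activity read as FDG fluorescence (ex 480/em 540) after 30 min, with pre-read for autofluorescence.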
ClpP mod: qHTS Assay for Activators of ClpP; Potency, µM (titrated, usually from 57.5 µM), without a hit: at the highest dose activity change, negative = active; purified B. subtilis ClpP, FRET peptide cleavage, 20 min; 340,000 compounds, 1.9% hits; ATP-dependent Clp protease proteolytic subunit (Bacillus subtilis (strain 168)), P80244; active = well fitted falling curve with a large enough effect; inconclusive = small, poorly fitted or top-dose-only effect; inactive = no such curve, though single readings can be large or run the other way; note: the source files actives as falling curves though it sought activators and does not explain the sign; nearly all actives have a fitted effect of over 65% in size
Target sequence (P80244 whole entry, looked up): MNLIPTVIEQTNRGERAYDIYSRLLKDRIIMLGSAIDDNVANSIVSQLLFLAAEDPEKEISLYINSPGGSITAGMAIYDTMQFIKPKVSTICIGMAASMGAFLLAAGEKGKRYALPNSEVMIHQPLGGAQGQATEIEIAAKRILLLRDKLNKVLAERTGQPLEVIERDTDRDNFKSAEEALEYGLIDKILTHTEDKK
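Purified B. subtilis ClpP, 10 microg/mL final in Tris/HCl pH8 with KCl, BSA, glycerol and Tween-20, cleaved an Abz/nitrotyrosine-quenched decapeptide. Fluorescence (ex 320, em 430) was read at 0 and 20 min at room temperature. Delta was normalized to 5.8 microM ADEP and DMSO/no-enzyme controls.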
p53 reactivation: re-activators of mutant p53 | H1299 p53-A138V BP100-luciferase reporter, luminescence, 24 h | Potency, µM (series often up to 92.2 µM), for the others: at the top dose activity change, positive = activation, most hits filed as activators | 320,000 compounds, 0.063% hits | AID 504706; note: % of control where 0% means no effect; nearly all actives have a fitted effect of over 45% in size
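p53-null H1299 cells stably carrying temperature-sensitive p53-A138V and a BP100-luciferase reporter were pinned with compounds (4-point, 1:5 series) and held 24 hrs at 37 deg C. Luminescence was read 10 min after detection reagent.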
USP2a inh: blocks human ubiquitin-specific protease USP2a; O75604; USP2 core, Ub-CHOP2 coupled fluorogenic reporter, 485/531; Potency, µM (top dose mostly 38.3 µM), for the others: top-dose activity change, negative = inhibition, hits mostly inhibitors; 330,000 compounds, 0.01% hits; AID 463254;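 note: plate controls were DMSO wells for no effect and full inhibition by NEM control for full effect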
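USP2 core (10nM final) preincubated 30min RT with compound in 20mM Tris-HCl pH 8.0, 2mM CaCl2, 2mM beta-mercaptoethanol, 0.05% CHAPS; 25nM Ub-CHOP2 plus 25nM reporter substrate added, fluorescence (Ex485/Em531) read after 60min.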
Mm-Cpn inhibitor: M. maripaludis TRiC chaperonin inhibition | purified Mm-Cpn ATPase, ADP Transcreener TR-FRET | Potency, µM (doses to about 76.9 µM), for the others: top-dose activity, negative = inhibition, actives largely listed as inhibitors | 330,000 compounds, 0.031% hits | AID 504842; note: % is set by controls: 0 for no effect and ±100 for the full control effect; nearly all actives have a fitted effect of over 80% in size
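ATPase turnover read by TR-FRET ADP competition (Eu cryptate antibody/ADP-d2, 665/590 nm): 10uM ATP final, 25nM Mm-CPN final, 30 min 37degC after 10-min compound preincubation, pH 7.4 Tris/KCl/MgCl2/DTT buffer.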
Eya2 phos inh: blocks the phosphatase activity of human Eya2. O00167. recombinant Eya2, OMFP fluorescence dephosphorylation (OMFP is methylfluorescein phosphate). Potency, µM (titrated, usually from 76.9 µM), for the others: at the top dose activity, negative = inhibition, hits mostly inhibitors. 330,000 compounds, 0.006% hits; note: % is set by controls: 0 for no effect and ±100 for the full control effect
Target sequence (O00167 whole entry, looked up): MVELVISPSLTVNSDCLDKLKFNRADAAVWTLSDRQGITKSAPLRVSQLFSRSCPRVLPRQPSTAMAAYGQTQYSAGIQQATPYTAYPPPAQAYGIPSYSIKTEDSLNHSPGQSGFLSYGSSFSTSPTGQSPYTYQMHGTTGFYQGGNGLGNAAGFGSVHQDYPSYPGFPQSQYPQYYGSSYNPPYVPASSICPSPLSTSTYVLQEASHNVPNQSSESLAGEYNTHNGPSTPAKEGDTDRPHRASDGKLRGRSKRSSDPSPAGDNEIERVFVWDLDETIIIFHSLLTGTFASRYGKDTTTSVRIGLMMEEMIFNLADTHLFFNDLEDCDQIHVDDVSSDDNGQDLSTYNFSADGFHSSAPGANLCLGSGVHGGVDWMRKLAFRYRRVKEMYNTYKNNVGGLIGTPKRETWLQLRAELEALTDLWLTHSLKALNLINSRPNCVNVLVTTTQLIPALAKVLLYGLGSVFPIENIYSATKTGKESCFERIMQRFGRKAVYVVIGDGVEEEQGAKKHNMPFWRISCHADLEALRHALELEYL
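Eya2 protein (added as 0.2 uM solution) was preincubated with compound for 10 min at ambient temperature in 50 mM HEPES pH 7.5, 50 mM NaCl, 5 uM MgCl2, 0.05% BSA, 1 mM DTT. OMFP (added at 50 uM) then reacted 10 min; fluorescence read at 485/525 nm.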
* hit, by the source's call; ? = inconclusive; . = no result shown; ! = not active in a repeat; [ ] = another dose, or the depositor's remark. Unless noted, calls come from the whole dose curve; as a rule, active = well fitted curve in the direction sought with a large enough effect; inconclusive = small, poorly fitted or top-dose-only effect, or another doubt; inactive = no such curve, though single readings can be large; an effect the other way counts as inactive or inconclusive. Potency is the fitted concentration of half-maximal effect.

SMILES | Integrin act MD | ClpP mod | p53 reactivation | USP2a inh | Mm-Cpn inhibitor | Eya2 phos inh
COc1ccc(-c2nc3cc(C)ccn3c2NCc2ccc3c(c2)OCO3)cc1 | 11% | 28µM* | 3% | 0% | -5% | -8%
C[N+]1(CC(=O)c2ccc(-c3ccccc3)cc2)CCOCC1 | . | -1% | . | . | . | .
CC(Oc1cccc(F)c1)c1ccnc2nc(/N=C/N(C)C)nn12 (centres undefined) | 11% | . | -6% | 2% | -6% | -11%
Nc1ccc(/C=C/c2cccc3cccnc23)cc1 | . | -2% | . | . | . | .
CCOC(=O)C1(C)C=C(Nc2ccccc2)C(=O)N1c1ccccc1 (centres undefined) | 2% | -7% | 7% | 0% | 1% | 0%
c1ccc(CNc2ncnc3c2cnn3-c2ccccc2)cc1 | -5% | ? | 17% | -1% | -3% | 0%
COc1ccc(-c2cc3ccccc3n2CC(O)CNC(CO)(CO)CO)cc1 (centres undefined) | -27% | 35µM* | 9% | 1% | -1% | 4%
Clc1ccc2c(Cl)cc[n+](CCC3CCCCC3)c2c1 | . | -6% | . | . | . | .
COc1ccc(Nc2cc(C(=O)NCCCN3CCN(c4ccc(OC)cc4)CC3)c3ccccc3n2)cc1 | . | 0% | . | . | . | .
CCCn1c(=O)[nH]c(=O)c2c1nc(-c1ccc(OC(F)F)cc1)n2CCN1CCOCC1 | -34% | -8% | -5% | 2% | -1% | 14%
Nc1nc(N2CCCCC2)nc2ccccc12 | 3% | 18µM* | ? | -1% | 0% | 1%
CCOC(=O)c1c(NC(=O)c2ccoc2C)sc2c1CCC2 | 5% | 35µM* | -1% | -1% | -3% | -25%
Cc1cccc(CSc2cn(CC(=O)N3CCOCC3)c3ccccc23)c1 | 16% | -1% | ? | -2% | 0% | -10%
COc1ccccc1-c1cc2ccccc2[nH]1 | -9% | 40µM* | ? | -1% | -4% | -8%
CCOC(=O)Cc1cc(-c2ccc(OC)cc2)nc2ccc3ccccc3c12 | 2% | 8.9µM* | 9% | 0% | -9% | -6%
COc1cccc(-c2sc3ccc(OC)cc3c2-c2ccc(O)cc2)c1 | -12% | 28µM* | -3% | 1% | -29% | 9%
Cc1cc2n(n1)C(c1ccccc1Cl)Nc1ccccc1-2 (centres undefined) | -2%[7.66 µM] | ? | 1% | 1% | 1% | -22%
COc1ccccc1C(O)c1nccn1Cc1ccccc1 (centres undefined) | . | -4% | . | . | . | .
Cc1ccccc1NC(=O)COc1ccccc1C(=O)Nc1ccccc1 | . | -25% | . | . | . | .
O=C(CSC1=Nc2ccccc2N=C(c2ccc(F)cc2)C1)Nc1cc(F)ccc1F | . | 1% | . | . | . | .
C/C(=C\C(=O)c1ccccc1)Nc1ccc(Br)c(Cl)c1 | 11µM* | 0% | 14% | 0% | 3% | 8%
CCCOc1ccccc1Cn1c(=O)oc2ccc(C)cc21 | -19% | 0% | -5% | 1% | 3% | -1%
Cc1ccc2c(/C=C/c3ccc(N(C)C)cc3)ccnc2c1 | . | -3% | . | . | . | .
CN(C)CCNC(=O)/C(=C/c1ccc(-c2ccc(Cl)cc2Cl)o1)NC(=O)c1ccccc1 | -63% | -7% | -12% | -1% | 0% | -8%
c1ccc(-c2sc3ccccc3c2-c2ccc(OCCN3CCOCC3)cc2)cc1 | -2% | 32µM* | -3% | 3% | -1% | 4%
SMILES | Integrin act MD | ClpP mod | p53 reactivation | USP2a inh | Mm-Cpn inhibitor | Eya2 phos inh
O=C(Nc1ccc2nn(-c3ccccc3)nc2c1)c1ccco1 | -7% | 32µM* | ? | 1% | -5% | 6%
COc1ccc(C2NC(c3ccc4c(c3)OCO4)=CC(c3ccccc3O)N2)cc1OC (centres undefined) | . | -8% | . | . | . | .
Nc1c(C(=O)OCC2CCCO2)c2nc3ccccc3nc2n1C1CCCC1 (centres undefined) | -16% | 25µM* | 7% | 1% | -2% | 2%
COC(=O)c1ccc(CSc2ncnc3c2sc2nc(N4CCOCC4)c4c(c23)CCCC4)o1 | 15% | ? | . | . | . | .
CCN(CC)c1ccc(/C=N/NC(=S)NCc2ccco2)cc1 | -41% | 16µM* | 9% | -1% | 1% | -4%
CCOc1ccc2nc(N3CCCC(C(=O)Nc4ccccc4CC)C3)sc2c1 (centres undefined) | . | 1% | . | . | . | .
CC(=O)NCCCN(Cc1ccc(Cl)c(Cl)c1)c1ccc(Br)cn1 | . | -2% | . | . | . | .
CCC(C(=O)OCC(=O)Nc1cc(Cl)ccc1Cl)c1ccccc1 (centres undefined) | 21% | 25µM* | 2% | 0% | -4% | -10%
CCOC(=O)NC1(C(F)(F)F)NC(=O)N(c2ccc(F)cc2)C1=O (centres undefined) | -9% | 35µM* | -2% | 1% | -4% | 7%
CC(C)CC(=O)Nc1ccc(C(=O)Cn2nc(C(=O)O)c3ccccc3c2=O)cc1 | -2% | 28µM* | -2% | 2% | 2% | -12%
CCCN(CCC)CCCNC(=O)c1cn(C)c2ccc(S(=O)(=O)N(C)C3CCCCC3)cc2c1=O | -4% | 1% | 4% | 4% | 1% | 4%
O=C(COC(=O)c1ccccc1OCCOc1ccccc1)Nc1ccc(Br)cc1 | . | -6% | . | . | . | .
CCCc1cc(=O)oc2cc(C)c3c(-c4ccccc4)coc3c12 | . | 20µM* | . | . | . | .
COc1ccc(C2Nc3ccccc3-c3cc(C)nn32)c(OC)c1 (centres undefined) | . | 32µM* | . | . | . | .
O=C(c1ccc(Br)c(S(=O)(=O)N2CCCCC2)c1)N1CCCCC1 | -7% | 22µM* | 1% | 1% | 1% | 2%
OC(C1=C/C(=C\c2ccncc2)c2ccccc21)c1ccncc1 (centres undefined) | . | -1% | . | . | . | .
O=C(Oc1cc(-c2ccccc2)no1)c1ccc(Cl)cc1 | 16% | 40µM* | -1% | -1% | -6% | -29%
Cc1c(Cl)cccc1NC(=S)N1CCN(C(=O)C2CCCO2)CC1 (centres undefined) | 7% | 28µM* | -6% | 1% | 1% | -3%
CCOc1ccc2oc(=O)cc(C)c2c1 | 19% | 32µM* | 7% | 4% | 2% | -21%
Clc1ccccc1CNc1nc2ccccc2c2nc(-c3ccccc3)nn12 | . | -4% | . | . | . | .
COc1ccc(-c2n[nH]c(C(F)(F)F)c2-c2cc3ccccc3o2)c(O)c1 | -34% | 25µM* | -5% | -21% | -4% | 3%
Cc1ccnc2ccc(-c3nc4ccccc4o3)cc12 | 22% | 35µM*! | 26% | 2% | 0% | 0%
CCCCN(C)C(=O)CCC(=O)Nc1ccc2nc(N3CCOCC3)cc(C)c2c1 | 1% | 7.9µM* | ? | -1% | -1% | 12%
COc1ccc(-c2cc(C(=O)Oc3ccc(C)cc3)c3ccccc3n2)cc1 | . | 4% | . | . | . | .
C=CCNc1ncnc2c1[nH]c1ccc(C)cc12 | -18% | 16µM* | ? | 0% | -4% | -21%
